Experimental findings from PubChem BioAssay (NCATS) are described below.

A short description of test [1]: Confirmation and Secondary Assay for Modulators of Hemoglobin Beta Chain Splicing at IVS2 654 locus (AID 910).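 Note: per-well total GFP intensity by laser scanning cytometry after 2-day treatment.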 The gist of the method: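 HeLa cells stably carrying EGFP interrupted by mutant beta-globin IVS2-654 intron (CMV-driven) were treated with compound for 2 days at 37C; corrected splicing was scored as total peak GFP intensity per well (488 nm excitation, 500-520 nm emission).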

Test [2] addresses Ubiquitin carboxyl-terminal hydrolase 1 (Homo sapiens) (UniProt O94782). In words: Inhibitors of USP1/UAF1: Pilot qHTS (AID 504865).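 Note: rhodamine fluorescence freed from ubiquitin-rhodamine substrate followed over time; top concentration of the series differs between compounds; nearly all actives have a fitted effect of over 35% in size.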 The procedure, abridged:
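USP1/UAF1 complex at 1 nM preincubated 15 min at room temperature with compound, then Ub-Rho substrate added at 150 nM final. Fluorescence (480/540 nm) read kinetically in 50 mM HEPES pH 7.8, 0.5 mM EDTA, 1 mM TCEP, 0.1 mg/ml BSA, 0.01% Tween-20.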

Test [3] is described as follows: S16 Schwann cell viability assay (CellTiter-Glo assay) (AID 624031). Note: nearly all actives have a fitted effect of over 70% in size. Note: potency is the fitted concentration of half-maximal effect. The procedure, abridged:
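Cells were seeded at 500-750 per well in phenol red-free DMEM with 10% FBS and left overnight. Compounds or DMSO were pinned in, incubation ran 24 h at 37 °C/5% CO2, then CellTiter-Glo reagent was added and luminescence measured.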
(Cellular ATP, detected with luciferase, serves as a proxy for viable cell number.)

The nature of test [4]: S16 Schwann cell PMP22 intronic element firefly luciferase assay (AID 624032). Note: nearly all actives have a fitted effect of over 30% in size. Note: potency is the fitted concentration of half-maximal effect. The gist of the method: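 Rat S16 Schwann cells stably carrying a PMP22 intronic element-driven Fluc reporter were seeded overnight, then exposed to compounds for 24 h at 37 °C. Luminescence was normalized to PTC124 (positive control) and DMSO (0% activity).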
The test system of another test is 7G8. In words: qHTS profiling for inhibitors of Plasmodium falciparum proliferation (AID 504749). Note: nearly all actives have a fitted effect of over 60% in size. Note: potency is the fitted concentration of half-maximal effect. To be noted: P. falciparum in erythrocytes, SYBR Green DNA, 72 h; series mostly up to 28.7 µM. The procedure, abridged:
(§1)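 Fluorescence of SYBR Green-bound parasite DNA, read at 485/535 nm, served as the growth measure. Infected erythrocytes were cultured with compound 72 h; artemisinin (0.29 uM) and DMSO wells defined the normalization range.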

Another test relates to AA1029. The test is described as above. Conditions: P. falciparum in erythrocytes, SYBR Green DNA, 72 h; series mostly up to 28.7 µM. The gist of the method:
as §1

A further test deals with CP211. The description is as above. To be noted: P. falciparum in erythrocytes, SYBR Green DNA, 72 h; series mostly up to 28.7 µM. The gist of the method:
as §1

A further test has as its system CP217. The description is as above. To be noted: P. falciparum in erythrocytes, SYBR Green DNA, 72 h; series mostly up to 28.7 µM. The gist of the method:
as §1

The next test relates to CP250. Described as above. To be noted: P. falciparum in erythrocytes, SYBR Green DNA, 72 h; series mostly up to 28.7 µM. The procedure, abridged:
as §1

The next test relates to CP315. The test is described as above. To be noted: P. falciparum in erythrocytes, SYBR Green DNA, 72 h; series mostly up to 28.7 µM. The procedure, abridged:
as §1

The subject of a further test is DIV17. Described as above. Conditions: P. falciparum in erythrocytes, SYBR Green DNA, 72 h; series mostly up to 28.7 µM. The gist of the method:
as §1

Another test deals with ICS. The description is as above. To be noted: P. falciparum in erythrocytes, SYBR Green DNA, 72 h; series mostly up to 28.7 µM. The procedure, abridged: as §1
For another test, the system named is JCK. Described as above. Conditions: P. falciparum in erythrocytes, SYBR Green DNA, 72 h; series mostly up to 28.7 µM. The procedure, abridged:
as §1

In the next test the test system is PC15. The test is described as above. To be noted: P. falciparum in erythrocytes, SYBR Green DNA, 72 h; series mostly up to 28.7 µM. The procedure, abridged:
as §1

The target of test [5] is Luciferin 4-monooxygenase (Photinus pyralis) (UniProt P08659). Kind of test: Biochemical firefly luciferase enzyme assay for NPC (AID 624030).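 Note: purified P. pyralis luciferase at 10 nM with luciferin and ATP substrate; nearly all actives have a fitted effect of over 70% in size.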 The gist of the method:
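Counter-screen for direct inhibition of the luciferase enzyme by approved-drug library compounds, run at 10 nM enzyme in 50 mM Tris acetate (final). Luminescence was read within 5 min of enzyme-buffer addition and normalized to PTC124 versus DMSO (0%).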

Test [6] can be described thus: S16 Schwann cell PMP22 intronic element beta-lactamase assay (AID 624044; calls by dose curve; note: nearly all actives have a fitted effect of over 15% in size). The procedure, abridged: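 Beta-lactamase reporter under a PMP22 intronic regulatory element in stable S16 rat Schwann cells; 24 h compound exposure. 460 nm blue signal normalized between DMSO (0%) and potassium clavulanate, with 535 nm FRET tracking viability; curves classed by r2 and response.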

The test system of another test is CP262. In words: qHTS profiling for inhibitors of Plasmodium falciparum proliferation (AID 504749). Note: nearly all actives have a fitted effect of over 60% in size. Note: potency is the fitted concentration of half-maximal effect. To be noted: P. falciparum in erythrocytes, SYBR Green DNA, 72 h; series mostly up to 28.7 µM. The procedure, abridged:
as §1
(In general: In qHTS, concentration-response curves come from the screen itself.)

The next test deals with CP325. Described as above. To be noted: P. falciparum in erythrocytes, SYBR Green DNA, 72 h; series mostly up to 28.7 µM. The procedure, abridged: as §1
For another test, the system named is DFO2036. Described as above. Conditions: P. falciparum in erythrocytes, SYBR Green DNA, 72 h; series mostly up to 28.7 µM. The procedure, abridged: as §1
The test system of the next test is N140. The test is described as above. Conditions: P. falciparum in erythrocytes, SYBR Green DNA, 72 h; series mostly up to 28.7 µM. The gist of the method: as §1

SMILES strings stand for the structures. Results filed as inconclusive are left out. Calls of active or inactive are those of the source. Unless noted, calls come from the whole dose curve; as a rule, active = well fitted curve in the direction sought with a large enough effect; inconclusive = small, poorly fitted or top-dose-only effect, or another doubt; inactive = no such curve, though single readings can be large; an effect the other way counts as inactive or inconclusive.

Sequence of Luciferin 4-monooxygenase (Photinus pyralis) (P08659 whole entry, looked up): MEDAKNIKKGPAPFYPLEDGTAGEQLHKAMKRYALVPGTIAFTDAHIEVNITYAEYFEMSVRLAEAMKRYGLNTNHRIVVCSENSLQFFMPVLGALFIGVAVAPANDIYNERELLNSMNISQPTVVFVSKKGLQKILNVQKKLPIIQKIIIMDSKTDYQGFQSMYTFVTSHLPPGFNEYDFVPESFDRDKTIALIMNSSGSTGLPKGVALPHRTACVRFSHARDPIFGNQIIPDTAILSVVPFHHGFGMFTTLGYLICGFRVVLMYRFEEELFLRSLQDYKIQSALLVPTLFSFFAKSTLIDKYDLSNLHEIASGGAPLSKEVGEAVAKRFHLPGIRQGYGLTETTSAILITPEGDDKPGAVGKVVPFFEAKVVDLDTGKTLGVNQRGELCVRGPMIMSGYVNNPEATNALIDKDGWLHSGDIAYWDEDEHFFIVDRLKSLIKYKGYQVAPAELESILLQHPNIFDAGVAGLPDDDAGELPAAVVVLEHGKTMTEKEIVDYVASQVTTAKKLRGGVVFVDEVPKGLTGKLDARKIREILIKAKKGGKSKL
Sequence of Ubiquitin carboxyl-terminal hydrolase 1 (Homo sapiens) (O94782 whole entry, looked up): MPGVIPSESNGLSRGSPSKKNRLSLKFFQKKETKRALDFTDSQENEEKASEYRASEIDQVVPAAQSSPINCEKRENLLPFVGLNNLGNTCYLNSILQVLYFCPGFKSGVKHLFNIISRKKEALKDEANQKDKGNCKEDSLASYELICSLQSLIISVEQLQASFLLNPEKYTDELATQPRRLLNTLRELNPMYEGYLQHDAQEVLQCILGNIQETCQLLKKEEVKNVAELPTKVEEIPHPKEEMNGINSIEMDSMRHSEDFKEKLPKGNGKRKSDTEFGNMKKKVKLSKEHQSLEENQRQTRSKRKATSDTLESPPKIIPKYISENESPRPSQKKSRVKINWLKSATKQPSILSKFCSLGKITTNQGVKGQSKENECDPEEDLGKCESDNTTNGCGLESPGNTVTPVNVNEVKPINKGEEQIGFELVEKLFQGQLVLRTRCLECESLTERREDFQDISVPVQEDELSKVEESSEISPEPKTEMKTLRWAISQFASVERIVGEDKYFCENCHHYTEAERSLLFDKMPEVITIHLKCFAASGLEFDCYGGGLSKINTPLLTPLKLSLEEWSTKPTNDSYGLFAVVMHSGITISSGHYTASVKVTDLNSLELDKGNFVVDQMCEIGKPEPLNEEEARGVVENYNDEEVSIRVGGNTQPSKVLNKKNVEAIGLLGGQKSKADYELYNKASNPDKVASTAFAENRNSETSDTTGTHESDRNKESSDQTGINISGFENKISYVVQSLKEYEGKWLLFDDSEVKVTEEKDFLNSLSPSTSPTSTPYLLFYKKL

Take `Cc1cccc(CNc2ncnc3ccc(-c4ccc(C(=O)N(C)C)cc4)cc23)c1`: in test [1], the molecule was classed as inactive.

In the case of `Cc1cccc(CNc2nc(-c3cccnc3)nc3ccccc23)c1`, the molecule was called inactive in test [1].

Regarding `OC[C@H](S)CS`, the Potency entry (in test [2]; in the test on CP211; in the test on CP217; in the test with CP250; in the test on CP315) was “inactive” in each case. Besides, the Potency was 36.1 µM (active) in [3]; 7.21 µM (active) in test [4]; 0.891 µM (active) with 7G8; 10 µM (active) in the test on AA1029; 3.38 µM (active) in the test on DIV17; 2.24 µM (active) in the test with ICS. In addition, the Potency is 10 µM (active) in the test on JCK and 3.16 µM (active) with PC15.

Turning to `CCc1ccc2c(c1)N(C[C@H](C)CN(C)C)c1ccccc1S2`, the call in test [5] and in test [6] was inactive. In addition, the Potency was 28.7 µM (active) in test [3], 10 µM (active) in the test on 7G8, 6.01 µM (active) in the test with DIV17 and 7.94 µM (active) in the test on ICS. Besides, the Potency entry (in test [4]; in the test on CP262; in the test with CP315; in the test with CP325; in the test with DFO2036; in the test on N140) was “inactive” in each case. Further, the Potency entry in the test with PC15 is “inactive”.

In the case of `CC(=O)N1CCN(c2ccc(OC[C@@H]3CO[C@@](Cn4ccnc4)(c4ccc(Cl)cc4Cl)O3)cc2)CC1`, the call in test [5] and in test [6] was inactive. The Potency result (in test [3]; in test [4]; in the test on AA1029; in the test with CP211; in the test with CP217; in the test on CP250) was “inactive” throughout. Also, the Potency result in the test on CP262, in the test with CP325, in the test on DFO2036, in the test with JCK and in the test on N140 was “inactive” in each case. The Potency in the test on 7G8 was 11.2 µM (active).

`N=c1ccn2c(n1)O[C@@H]1[C@@H](O)[C@H](CO)O[C@H]12`: in [1], the outcome was inactive.

Regarding `Cc1nnc(SCC2=C(C(=O)O)N3C(=O)[C@@H](NC(=O)Cn4cnnn4)[C@@H]3SC2)s1`, in [2], the Potency result is “inactive”.

As to `COc1cc2nc(N(C)CCCNC(=O)[C@@H]3CCCO3)nc(N)c2cc1OC`, the Potency result (in [2]; in test [3]; in test [4]; in the test with 7G8; with AA1029; with CP211) was “inactive” each time. For the same molecule, the Potency entry in the test on CP217, in the test with CP250, in the test on CP262, with CP315, with CP325 and in the test with DFO2036 was “inactive” in each case. For the same molecule, the Potency entry with DIV17, with ICS, in the test on JCK, in the test with N140 and in the test with PC15 was “inactive” in each case. Besides, the molecule was called inactive in [5] and in test [6].

Take `C(=C/c1ccccc1)/CN1CCN(C(c2ccccc2)c2ccccc2)CC1`: the Potency result (in [2]; in the test on AA1029; in the test on CP211; in the test with CP217; in the test on CP250; in the test with CP262) was “inactive” throughout. Moreover, the Potency result with CP315, with CP325, in the test with DFO2036, in the test on DIV17, with JCK and in the test on N140 was “inactive” throughout. In addition, the Potency entry in the test on PC15 is “inactive”. In addition, the molecule was classed as inactive in test [5] and in test [6]. In the test with ICS, the Potency is 7.94 µM (active).
